In PubChem BioAssay AID430 (Sanford-Burnham Center for Chemical Genomics, 2006):
Screen size: about 63,000 compounds; about 1,100 (1.7%) were called active. The sample as a whole holds a higher share of actives than the screen did. Results with a measured potency or affinity are listed apart. Values without a mark were called inactive. Rule as the data show it: active = cytotoxicity above about 50%; inactive = the rest.

Assay: HPDE-C7 pancreatic duct cell viability loss – fluorescence, HTS (AID 430);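 also: cells exposed to compound for 48 hours before viability readout; 0% = vehicle and 100% = reference cytotoxic drug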
Conditions: HPDE-C7 pancreatic duct cells viability, at 10 µM, stronger effect = higher value
`CC(C)c1ccc(Nc2nc(NCc3ccco3)nc(N3CCOCC3)n2)cc1` showed a cytotoxicity of 27.5%.
`COC(=O)c1cc(OC)c(OC)cc1-n1cnc2cc(OC)c(OC)cc2c1=O` showed a cytotoxicity of -9.2%.
In the case of `CC(C)C(=O)Nc1ccc(NC(=O)c2ccco2)cn1`, the cytotoxicity is reported as -9.5%.
Compound `CC12CCC(C(N)=O)(c3nc4ccccc4nc31)C2(C)C` (stereo unspecified) has a cytotoxicity of -7.6%.
In the case of `OC(Cn1ccnc1)c1ccc(Cl)cc1Cl` (stereo unspecified), the cytotoxicity is reported as -4.5%.
For `Cc1nn(CC(O)Cn2c3c(c4ccccc42)CCN(C)C3=O)c(C)c1Br` (stereo unspecified), the cytotoxicity was -4.2%.
Compound `CCN1CCN(CC(=O)Nc2ccccc2)C(=O)C1=O` has a cytotoxicity of -4.7%.
For `CC(NC(=O)c1noc2c1CCCC2)c1ccccc1` (stereo unspecified), the cytotoxicity was 4.7%.
`O=C(OCC(=O)N(C1CCCCC1)C1CCCCC1)c1ccncc1` showed a cytotoxicity of 4.3%.
Work on `COc1ccc(NC(=O)CNc2cccc(C#N)c2)cc1Cl` yielded a cytotoxicity of 2.9%.
With `O=C(CCS(=O)(=O)c1ccccc1)Nc1nc2c(s1)COc1ccccc1-2` the cytotoxicity was 98.3% (active).
Work on `C=CCc1cccc(/C=N/c2ncn[nH]2)c1O` yielded a cytotoxicity of 4.1%.
Work on `O=C(Nc1ccc(O)cc1)c1ccc(C(=O)c2ccccc2)o1` yielded a cytotoxicity of -1.5%.
`O=C(NCCC1=CCCCC1)C1CC(=O)N(C2CCCCC2)C1` (stereo unspecified) showed a cytotoxicity of 1.5%.
Compound `c1ccc(-n2nnnc2SCCCSc2nc3ccccc3s2)cc1` has a cytotoxicity of 5.8%.
`CCn1c(SCC(=O)N(Cc2ccccc2)C2CCS(=O)(=O)C2)nc2ccccc2c1=O` (stereo unspecified) showed a cytotoxicity of -7.3%.
In the case of `COc1ccc(C2=NOC(C(=O)NCC(C)C)C2)cc1` (stereo unspecified), the cytotoxicity is reported as -14.9%.
For `COc1cccc(S(=O)(=O)Nc2cccnc2)c1`, the cytotoxicity was -10.8%.
In the case of `Cc1ccc(S(=O)(=O)N(CC(=O)O)Cc2ccccc2)cc1`, the cytotoxicity is reported as -7.6%.
`Cc1ccc(CCNC(=O)C2CCCN(S(=O)(=O)c3cnc[nH]3)C2)cc1` (stereo unspecified) gave a cytotoxicity of -8.4%.
Compound `COc1cccc(NC(=O)C2CCCN2C(=O)Nc2cccc(F)c2)c1` (stereo unspecified) has a cytotoxicity of 9.8%.
`O=C(NCc1ccco1)C1CCCCN1S(=O)(=O)c1ccc(F)cc1` (stereo unspecified) showed a cytotoxicity of -4.3%.
For `O=c1cc(-c2ccccc2)[nH]c2ccccc12`, the cytotoxicity was 60.9% (active).
Compound `Cc1cc(S(=O)(=O)N(Cc2ccc3c(c2)OCO3)CC2CCCO2)ccc1-n1cnnn1` (stereo unspecified) has a cytotoxicity of -7.2%.
For `CCc1nnc(NC(=O)c2cccc(C(=O)Nc3nnc(CC)s3)n2)s1`, the cytotoxicity was 52.5% (active).
With `CCCSc1nnc2n(Cc3ccccc3)c(=O)c3c4c(sc3n12)CCC4` the cytotoxicity was 52.7% (active).
Work on `COc1cccc(C2/C(=C(\O)c3ccc(OC)c(OC)c3)C(=O)C(=O)N2c2cc(C)on2)c1` (stereo unspecified) yielded a cytotoxicity of 20.9%.
`COc1ccc(NC(=O)C2CCN(S(=O)(=O)c3cccc4cccnc34)CC2)cc1` gave a cytotoxicity of -6.3%.
In the case of `O=C(Nc1ccc2c(c1)OCO2)Oc1ccccc1`, the cytotoxicity is reported as -9.1%.
Compound `CCOC(=O)c1c(NC(=O)CSc2n[nH]c(N)n2)sc(CC)c1C` has a cytotoxicity of -3.3%.
With `CCNC(=O)CCC(=O)Nc1cc(Cl)ccc1C` the cytotoxicity was -6.9%.
For `O=S(=O)(NCCC1=CCCCC1)c1cccc2nsnc12`, the cytotoxicity was -4.7%.
`CCCCC(=O)Nc1nc(C)c(C(C)=O)s1` showed a cytotoxicity of -0.6%.
`CCCCNC(=O)NCC(=O)Nc1ccc(F)c(F)c1` gave a cytotoxicity of -4%.
In the case of `COc1ccc(-n2nnnc2S(=O)(=O)Cc2ccc(C(=O)O)cc2)cc1`, the cytotoxicity is reported as 4.8%.
For `O=S(=O)(NCC1CCCO1)c1cccc2nsnc12` (stereo unspecified), the cytotoxicity was -2.4%.
Work on `O=C(NCc1ccccn1)c1ccc(=O)oc1` yielded a cytotoxicity of 0.8%.
For `Cc1ccc2cc3c(nc2c1)N(Cc1ccco1)CC3`, the cytotoxicity was -15.5%.
Work on `Cc1nc(N)c(C#N)c(-c2ccccc2)c1C` yielded a cytotoxicity of 13.3%.
With `O=C(CCCOc1ccc(Cl)cc1)N1CCOCC1` the cytotoxicity was -10.1%.
In the case of `Cc1c(NC(=O)OCCSc2nc(N(C)C)nc(N(C)C)n2)sc(=S)n1C`, the cytotoxicity is reported as 59.5% (active).
With `Cc1ccc(-n2nnc3c(=O)n(Cc4ccccc4C)cnc32)cc1` the cytotoxicity was 0.5%.
`Nc1nc(-c2ccccc2Br)cs1` gave a cytotoxicity of 11.7%.
In the case of `Cc1[nH]c(=O)[nH]c(=O)c1S(=O)(=O)N1CCCC(C(=O)NCCc2ccc(Cl)cc2)C1` (stereo unspecified), the cytotoxicity is reported as -9.4%.
Work on `C=CCn1c(C)cc(C(=O)CSc2nnc(Cc3ccccc3)o2)c1C` yielded a cytotoxicity of -20.7%.
In the case of `N#Cc1cc2c(nc1SCC(=O)NCc1ccc3c(c1)OCO3)CCCCC2`, the cytotoxicity is reported as -27.8%.
Work on `CCOc1cccc2c1OC1(C)CC2NC(=O)N1c1cccc(F)c1` (stereo unspecified) yielded a cytotoxicity of -12.1%.
`Cc1cc(C(=O)Nc2c(F)cc(F)cc2Br)no1` showed a cytotoxicity of 0.9%.
For `CCCc1cc(C(=O)Cc2ccc(F)cc2)c(O)cc1O`, the cytotoxicity was 78.8% (active).
With `COc1ccc2cc3c(N)c(C(=O)NCc4ccco4)sc3nc2c1` the cytotoxicity was -0.3%.
For `CCCNS(=O)(=O)c1ccc(OCC(=O)NCc2ccc3c(c2)OCO3)cc1`, the cytotoxicity was 6.3%.
For `Fc1cccc2sc(Nc3nnc(-c4ccccc4)o3)nc12`, the cytotoxicity was 53.3% (active).
`CCOc1ccc(C2C=C(c3ccc(C)cc3)Nc3nnnn32)cc1` (stereo unspecified) showed a cytotoxicity of -0.9%.
For `CCOC(=O)c1c(C)oc2c1c(C=NCc1ccccn1)c(O)c1ccccc12`, the cytotoxicity was 91% (active).
`CCCCOC(=O)c1ccc(NC(C)=O)cc1` showed a cytotoxicity of -11.4%.
In the case of `COc1cc(C2C(C#N)=C(N)Oc3cc(N)ccc32)cc(OC)c1OC` (stereo unspecified), the cytotoxicity is reported as 58.5% (active).
With `Cc1ccc(C(CC(=O)c2ccco2)SCCO)cc1` (stereo unspecified) the cytotoxicity was 99.5% (active).
`COc1ccccc1NC(=O)C1=C(C)NC(SCC(=O)c2ccc(C)cc2)=C(C#N)C1c1ccco1` (stereo unspecified) gave a cytotoxicity of 36.6%.
With `Cc1c(C(=O)NCCC2=CCCCC2)oc2ccc(S(=O)(=O)N3CCOCC3)cc12` the cytotoxicity was 52.5% (active).
`CSc1ncc(Cl)c(C(=O)Nc2ccc(S(=O)(=O)N3CCOCC3)cc2)n1` showed a cytotoxicity of 7.9%.
In the case of `CCOC(=O)c1c(C)oc2c1c1c(c3ccccc32)OCN(Cc2cccnc2)C1`, the cytotoxicity is reported as 2.1%.
